Marburg entry – qHTS for Inhibitors of binding or entry into cells for Marburg Virus. Potency, µM (doses to about 49.2 µM), for the others: top-dose activity change, negative = inhibition, usual class: inhibitors. 18,000 tested, 6.5% active. Marburg virus pseudotype entry/binding inhibition, cell-based
Lassa entry – qHTS for Inhibitors of binding or entry into cells for Lassa Virus | Potency, µM (titrated, usually from 49.2 µM), for the others: at the top dose activity change, negative = inhibition, hits mostly inhibitors | AID 720533, 2013 | 18,000 tested, 4.1% active | Lassa virus pseudotyped entry inhibition, cell-based qHTS
Starred values were filed as active, the others as inactive; ? = inconclusive; nt = no result shown; ! = a repeat was not active; [ ] = dose if it differs, or a comment. Sampled rows, rich in hits. Any-hit rate of the full collection: about 7.1%. The call rests on the fitted dose curve; tested in HEK293 cells. On the % scale 0 is the no-effect control and ±100 the full control effect; potency means the concentration at half of the fitted maximal effect.

SMILES	Marburg entry	Lassa entry
C=CCN1[C@H](C)[C@@H](c2ccccc2)Oc2c(Cl)cccc2S1(=O)=O	-28.4%	-13.0%
O=C(OCc1cn([C@H]2C[C@H](c3ccccc3)N(CC3CCCCC3)C[C@H]2O)nn1)c1ccccc1	?	-28.2%
CN(C)CCN1C(=O)c2ccccc2N(C)c2ccccc21	35.5µM*!	?
Cc1cc(/C=C/c2ccc3cc(N(C)C)ccc3[n+]2C)c(C)n1-c1ccccc1	?	10µM*
CC1=CC(=O)c2c(O)cccc2C1=O	3.98µM*	3.16µM*
C=CC(C)(C)c1c2c(c(O)c3c(=O)c4ccc(O)c(O)c4oc13)C=CC(C)(C)O2	20µM*	?
COC(=O)[C@@]1(C=C2c3ccc(F)cc3[C@@H](OC)[C@@H]2C)[C@@H]2c3ccccc3O[C@@H]21	?	1.5%[8.59 µM]
CCCOc1ccc2nc(NC(=O)OC)sc2c1	17.1%	3.16µM*
COc1cc(C(CCN2CCOCC2)c2c(OC)cc(OC)c3ccc(=O)oc23)cc(OC)c1OC (configuration not stated)	-11.7%	-23.4%
CCN1C(=O)[C@@H]2[C@H]3[C@H](O)[C@H](O)CC(=NO[C@@H](C)c4cn([C@H](CO)Cc5ccccc5)nn4)[C@@H]3CC[C@H]2C1=O	-3.3%[8.59 µM]	nt
Nc1nc(Cl)nc2c1ncn2[C@@H]1O[C@H](CO)[C@@H](O)[C@@H]1F	2.51µM*	?
CCCN(C/C=C/I)C1CCc2cccc(O)c2C1 (configuration not stated)	?	7.8%
CC(C)=CCN1C(=O)C2(CC(C)=C[C@@H](C)O2)c2c(Br)cccc21 (some centres not stated)	11.3%[8.59 µM]	-12.8%[8.59 µM]
CN(C)CCOc1ccc(-c2nc(-c3ccc4c(c3)CCC4=NO)c(-c3ccncc3)[nH]2)cc1	?	-94.7%
CC(C)CCCC1(C)C=Cc2c(O)c3c(c(CCC(C)C)c2O1)OC12C(CC4CC1C(C)(C)OC2(CCC(C)C(=O)O)C4O)C3=O (configuration not stated)	-19.6%	-17.5%
CCCC[C@]12Cc3cc(OC)c(OC)cc3[C@H](O1)C1=C(O2)C(=O)c2ccccc2C1=O	5.1%[8.59 µM]	5.5%[8.59 µM]
CCN(CC)CCCCN1c2ccccc2Oc2ccc(Cl)cc21	6.31µM*	?
CC(C)c1c(C(=O)NCC(C)(C)N2CCOCC2)cnn1-c1nccc(-c2cccs2)n1	-15.6%	-3.5%
Cc1ccc2c(c1)Cc1c(C(=O)NC3CCCCC3)nn(-c3ccc(Cl)cc3Cl)c1-2	?	-8.1%
Cc1cc2c(c(=O)n1-c1ccccc1)[C@H]1O[C@](c3ccsc3)(Cc3ccccc31)O2	?	-16.8%[8.59 µM]
NCCCCCCNS(=O)(=O)c1cccc2c(Cl)cccc12	17.8µM*!	?
CCOC(=O)N1CCC(=C2c3ccc(Cl)cc3CCc3cccnc32)CC1	-17.2%	31.6µM*!
CCCN(CCC)C(=O)C(CCC(=O)OCCCN1CCN(CCOC(=O)Cc2c(C)n(C(=O)c3ccc(Cl)cc3)c3ccc(OC)cc23)CC1)NC(=O)c1ccccc1 (configuration not stated)	14.1µM*	22.4µM*
Cc1cccc(CNc2ncnc3ccc(-c4ccc5c(c4)OCO5)cc23)c1	2.4%	-13.9%
COc1ccccc1O	23.6%[107 µM]	-13.3%[107 µM]
C=CCN1C(=O)CC[C@@]23C1=NC(C(=O)OC)=C(C(=O)OC)[C@@H]2N(CC#CC)c1ccccc13	-20.0%[8.59 µM]	-6.9%[8.59 µM]
CC[C@@H](C)[C@H](NS(=O)(=O)c1ccc(F)cc1Br)C(=O)OC	22.0%	4.6%
CC1=C(C/C=C(\C)CCC[C@H](C)CCC[C@H](C)CCCC(C)C)C(=O)c2ccccc2C1=O	-1.7%	-15.6%

Screens deposited in PubChem BioAssay by National Center for Advancing Translational Sciences (NCATS).
